Bioassay records (PubChem)
Pol eta inh-1: DNA polymerase eta (human) inhibition | 1.2% of 390,000 active | recombinant Pol eta, fluorescent DNA replication assay | AID 588591 | Potency, µM (titrated, usually from 114 µM), inactives show top-dose activity change, negative = inhibition, usual class: inhibitors | Q9Y253; further: potency means the concentration at half of the fitted maximal effect; on the % scale 0 is the no-effect control and ±100 the full control effect
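Pol eta at 10 nM preincubated with compounds 15 min at room temperature; reaction started with fluorescent substrate (50 nM final) and read kinetically at 0 and 10 min.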
Pol kappa inh-1: inhibitors of human DNA polymerase kappa | 0.53% of 400,000 active | Potency, µM (titrated, usually from 107 µM), for inactives: at the top dose activity, negative = inhibition, usual class: inhibitors | purified Pol kappa, fluorescent DNA synthesis assay, 10 min; further: potency means the concentration at half of the fitted maximal effect; on the % scale 0 is the no-effect control and ±100 the full control effect
Target sequence (Q9UBT6 whole entry, looked up): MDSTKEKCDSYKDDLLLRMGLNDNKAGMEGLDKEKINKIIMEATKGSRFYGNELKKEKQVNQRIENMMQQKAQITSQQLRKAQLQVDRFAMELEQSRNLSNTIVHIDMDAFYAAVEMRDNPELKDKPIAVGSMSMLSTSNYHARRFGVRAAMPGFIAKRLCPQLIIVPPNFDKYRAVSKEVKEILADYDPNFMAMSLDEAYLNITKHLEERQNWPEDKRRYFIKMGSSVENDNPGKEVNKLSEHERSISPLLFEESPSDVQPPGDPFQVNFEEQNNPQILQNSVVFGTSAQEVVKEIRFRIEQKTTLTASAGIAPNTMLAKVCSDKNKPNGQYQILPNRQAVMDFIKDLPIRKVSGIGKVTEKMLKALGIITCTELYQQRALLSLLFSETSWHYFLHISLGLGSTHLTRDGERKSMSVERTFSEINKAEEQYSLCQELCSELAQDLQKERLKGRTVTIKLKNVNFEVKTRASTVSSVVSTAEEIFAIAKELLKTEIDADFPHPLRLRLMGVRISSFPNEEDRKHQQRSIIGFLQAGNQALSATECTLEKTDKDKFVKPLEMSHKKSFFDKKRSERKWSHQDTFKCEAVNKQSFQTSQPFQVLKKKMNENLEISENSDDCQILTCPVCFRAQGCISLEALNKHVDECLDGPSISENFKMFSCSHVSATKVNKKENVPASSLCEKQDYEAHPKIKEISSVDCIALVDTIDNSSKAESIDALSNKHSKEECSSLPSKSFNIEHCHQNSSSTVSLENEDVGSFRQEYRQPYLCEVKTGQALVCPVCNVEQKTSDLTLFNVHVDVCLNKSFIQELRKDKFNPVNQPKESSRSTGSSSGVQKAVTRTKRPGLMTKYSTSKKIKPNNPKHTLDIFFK
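Kinetic fluorescence screen: compound preincubated 15 min RT with 10 nM enzyme; 50 nM substrate (final) initiates; reads at 0/10 min.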
POLI inh: inhibitors of human DNA polymerase iota. Q9UNA4. Pol iota fluorescent replication assay, 10 min. Potency, µM (doses to about 115 µM), for the others: top-dose activity, negative = inhibition, actives largely listed as inhibitors. 1% of 390,000 active. AID 588590; further: potency means the concentration at half of the fitted maximal effect
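Pol iota at 10 nM preincubated 15 min with compounds at room temperature; reaction started with fluorescent substrate, 50 nM final. Fluorescence read kinetically at 0 and 10 min; buffer-only wells as negative control.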
PGK inhibitor: blocks T. brucei phosphoglycerate kinase. P07378. PGK/GAPDH coupled, Kinase-Glo luminescence, 60 min. Potency, µM (titrated, usually from 57.5 µM), for the others: top-dose activity change, negative = inhibition, most hits filed as inhibitors. 0.043% of 380,000 active; further: potency means the concentration at half of the fitted maximal effect; on the % scale 0 is the no-effect control and ±100 the full control effect; nearly all actives have a fitted effect of over 60% in size
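Luminescent ATP detection (Kinase-Glo Plus) follows a 60-minute room-temperature incubation, with wells lacking PGK as controls. Buffer: 100 mM TEA (pH 7.6), 5 mM MgCl2, 0.01% Tween-20. Coupling enzyme GAPDH (100 nM final) supplies unstable 1,3-BPG in-well.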
FEN1 inh: blocks human flap endonuclease 1. Potency, µM (highest dose often 114 µM), for the others: at the top dose activity change, negative = inhibition, most hits filed as inhibitors. P39748. AID 588795. 0.35% of 390,000 active. Recombinant FEN1 flap cleavage, fluorescence, 15 min; further: potency means the concentration at half of the fitted maximal effect; on the % scale 0 is the no-effect control and ±100 the full control effect; nearly all actives have a fitted effect of over 65% in size
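Read-out was taken twice, immediately and after 15 min, following addition of 50 nM substrate to 10 nM FEN1 that had sat with test compound for 15 min at room temperature. Curves came from a four-parameter Hill model.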
POLB inh: blocks human DNA polymerase beta activity | AID 485314 | Pol beta primer extension/strand displacement, fluorescence kinetic | 1.3% of 340,000 active | Potency, µM (highest dose often 114 µM), for the others: at the highest dose activity change, negative = inhibition, hits mostly inhibitors | P06746; further: potency means the concentration at half of the fitted maximal effect; on the % scale 0 is the no-effect control and ±100 the full control effect
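Curves were derived by four-parameter Hill fits of normalized qHTS data. The kinetic fluorescent primer-extension read was taken at 0 and 10 min after 50 nM substrate, following a 15 min room-temperature preincubation of 10 nM enzyme with compounds.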
GALK confirm: confirmation of human galactokinase (GALK) inhibitors. 70% of 150 active. Potency, µM (highest dose often 115 µM), for inactives: at the top dose activity, negative = inhibition, hits mostly inhibitors. shares compounds with Pol eta inh-1. AID 2015. purified GALK, Kinase-Glo ATP depletion luminescence
GALK redox cs: counter-screen for GALK inhibitors: redox cycling H2O2 generation. shares compounds with Pol eta inh-1. AID 2035. Phenol red-HRP H2O2 redox cycling, absorbance 600 nm. 40% of 150 active. Potency, µM (series often up to 115 µM), for the others: top-dose activity change, negative = H2O2 signal, usual class: inhibitors
HEK293 tox: counter-screen for GALK inhibitors: HEK293 cell cytotoxicity | HEK-293 viability, ATP luminescence (CellTiter-Glo), 24/48 h | Potency, µM (series often up to 46.1 µM), inactives show top-dose activity change, negative = cytotoxicity, most hits filed as inhibitors | 10% of 170 active | shares compounds with Pol eta inh-1; further: potency means the concentration at half of the fitted maximal effect; on the % scale 0 is the no-effect control and ±100 the full control effect
Pol kappa inh-2: Pol kappa (human) inhibition, cherry-pick confirmation; purified Pol-kappa, fluorescent strand-displacement substrate; Potency, µM, most hits filed as inhibitors; 76% of 920 active; shares compounds with Pol eta inh-1; further: potency means the concentration at half of the fitted maximal effect
Pol eta inh-2: confirmation of human DNA polymerase eta inhibitors. 64% of 2,600 active. Potency, µM, actives largely listed as inhibitors. AID 720502. shares compounds with Pol eta inh-1. Pol eta primer extension, TAMRA/BHQ fluorescence, 10 min; further: potency means the concentration at half of the fitted maximal effect
* = called active by the depositor; [ ] = remark or other dose. Sampled rows, rich in hits. Any-hit rate of the full collection: about 2.4%. The call rests on the fitted dose curve; in most records, active means well fitted curve in the direction sought with a large enough effect; inconclusive means small, poorly fitted or top-dose-only effect, or another doubt; inactive means no such curve, though single readings can be large; an effect the other way counts as inactive or inconclusive.

For O=c1nc2s/c(=C\c3ccc(-c4ccccc4[N+](=O)[O-])o3)c(=O)n2nc1-c1ccccc1 the results were Pol eta inh-1 inconclusive, Pol kappa inh-1 -3.1%, POLI inh 7.2%, PGK inhibitor -2.8%, FEN1 inh -3.1%, POLB inh 5.01µM* and Pol eta inh-2 75.7*.
`C/C(N)=C(/C#N)C(=O)COC(=O)C1Cc2ccccc2CN1S(C)(=O)=O` (stereo unspecified) gave Pol eta inh-1 20µM*, Pol kappa inh-1 inconclusive, POLI inh 22.4µM*, PGK inhibitor -1.8%, FEN1 inh 0.2%, POLB inh 39.8µM* and Pol eta inh-2 67.5*.
Screening COc1ccc(NC(=O)/C(C#N)=C\c2ccc(-c3cc(C(=O)O)ccc3C)o2)cc1 returned Pol eta inh-1 20µM*, Pol kappa inh-1 inconclusive, POLI inh inconclusive, PGK inhibitor -10.1%, FEN1 inh -10.9%, POLB inh 22.4µM*, Pol kappa inh-2 47.4* and Pol eta inh-2 42.6*.
Screening CCc1cccc(NC(=O)CCS(=O)(=O)c2ccc(Br)cc2)c1 returned Pol eta inh-1 25.1µM*, Pol kappa inh-1 0.2%, POLI inh -1.5%, FEN1 inh -16.9%, POLB inh 7.08µM*, Pol kappa inh-2 42.3* and Pol eta inh-2 84.9*.
For COc1ccccc1NC(C)C(=O)c1c(C)[nH]c2ccccc12 (stereo unspecified) the results were Pol kappa inh-1 -0.7%, POLI inh -5.7% and FEN1 inh inconclusive.
Screening CCOc1cc(/C=C2\N=C(SC)SC2=O)cc([N+](=O)[O-])c1OC(C)=O returned Pol eta inh-1 inconclusive, Pol kappa inh-1 44.7µM*, POLI inh inconclusive, PGK inhibitor -6.0%, FEN1 inh 50.1µM*, POLB inh 22.4µM* and Pol kappa inh-2 84.4*.
O=C(OCC(=O)N1CCCC1=O)c1nc(Cl)c(Cl)c(Cl)c1Cl was read as Pol eta inh-1 56.2µM*, Pol kappa inh-1 inconclusive, POLI inh inconclusive, PGK inhibitor -11.0%, FEN1 inh -7.9%, POLB inh inconclusive and Pol eta inh-2 inconclusive.
COc1ccc2c(CC(=O)OCC(=O)Nc3ccc(S(N)(=O)=O)cc3)coc2c1 was read as Pol eta inh-1 -10.9%, Pol kappa inh-1 -22.8%, POLI inh -15.5%, PGK inhibitor -3.0%, FEN1 inh -2.4% and POLB inh -26.7%.
Screening O=C(O)C1Cc2ccccc2CN1C(=O)COc1ccc(Cl)cc1Cl (stereo unspecified) returned Pol eta inh-1 25.1µM*, Pol kappa inh-1 -42.0%, POLI inh 12.0%, PGK inhibitor 9.5%, FEN1 inh -0.8%, POLB inh inconclusive and Pol eta inh-2 inconclusive.
For CCOc1cc(/C=C2\C(=O)ON=C2c2ccccc2)cc(Br)c1O the results were Pol eta inh-1 inconclusive, Pol kappa inh-1 0.5%, POLI inh inconclusive, PGK inhibitor inactive, FEN1 inh inconclusive, POLB inh 5.3%, GALK confirm inconclusive, GALK redox cs 0.2% and HEK293 tox 5.9%.
Screening Cc1cc(C)cc(NC(=O)c2sc3nc(-c4cc5ccccc5oc4=O)[nH]c(=O)c3c2C)c1 returned Pol eta inh-1 -11.6%, Pol kappa inh-1 -13.3%, POLI inh 7.3%, PGK inhibitor -3.0%, FEN1 inh -5.9% and POLB inh -6.4%.
For CCN(CC)c1nn2c(=O)c(C(=O)NCCc3ccc(C)cc3)cnc2s1 the results were Pol eta inh-1 2.5%, Pol kappa inh-1 2.4%, POLI inh 11.6%, PGK inhibitor -6.6%, FEN1 inh 1.8% and POLB inh -0.7%.
COc1ccc2oc(-c3ccc(C)c(NC(=O)c4ccc(N5CCCCC5)c([N+](=O)[O-])c4)c3)nc2c1 was read as Pol eta inh-1 -14.1%, Pol kappa inh-1 -15.0%, POLI inh 12.2%, PGK inhibitor 0.7%, FEN1 inh -10.4% and POLB inh -1.0%.
`Cc1ccc2[nH]c(CSc3nnc(NC(=O)COc4ccccc4)s3)cc(=O)c2c1` gave Pol eta inh-1 -4.3%, Pol kappa inh-1 -1.9%[60.1 µM], POLI inh -5.4%, PGK inhibitor -4.6%, FEN1 inh 7.2% and POLB inh 4.0%.
`CN(C(=O)Cn1nc(Cc2cccnc2)c2ccccc2c1=O)c1cccc(C(F)(F)F)c1` gave Pol eta inh-1 10.9%, Pol kappa inh-1 4.2%, POLI inh 14.6%, PGK inhibitor -8.6%, FEN1 inh 2.0% and POLB inh 42.2%.
Screening O/N=C/c1cc(Br)ccc1OCc1ccc(F)cc1 returned Pol eta inh-1 -8.3%, Pol kappa inh-1 -22.9%, POLI inh 7.4%, PGK inhibitor -9.4% and FEN1 inh -22.9%.
NS(=O)(=O)c1ccc(NNC(=O)c2ccccc2)cc1 was read as Pol eta inh-1 -5.7%, Pol kappa inh-1 -3.4%, POLI inh 6.1%, PGK inhibitor 5.5%, FEN1 inh 18.7% and POLB inh 12.2%.
Screening O=C(O)c1cccc(N/N=C/C2=C(Cl)c3cc(Cl)ccc3SC2)c1 returned Pol eta inh-1 50.1µM*, Pol kappa inh-1 -19.0%, POLI inh inconclusive, PGK inhibitor -10.5%, FEN1 inh -10.4%, POLB inh inconclusive, Pol kappa inh-2 inconclusive and Pol eta inh-2 inconclusive.
`O=C(O)C1Cc2ccccc2CN1C(=O)COc1ccc(Br)cc1` (stereo unspecified) gave Pol eta inh-1 10µM*, Pol kappa inh-1 79.4µM*, POLI inh inconclusive, PGK inhibitor -13.5%, FEN1 inh -0.2%, POLB inh 31.6µM* and Pol eta inh-2 26.9*.
For CC1CCN(CCCNC(=O)c2cc(Sc3ccc(F)cc3)nc3ccccc23)CC1 the results were Pol eta inh-1 -6.7%, Pol kappa inh-1 -4.5%[60.1 µM], POLI inh inconclusive, PGK inhibitor -1.3%, FEN1 inh -12.2% and POLB inh -2.5%.
